Laboratory results published in PubChem BioAssay (NCI).
This is part of a sample that, as a whole, favours compounds with a hit. Of some 83,000 tested, about 20% had one in any assay.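 Method: cells in 96-well plates; compound added at one concentration; 48 h incubation; percent growth measured; values under 10 scored active.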 Calls of active or inactive are those of the source.

Columns and labels:
Experiment in all cases: NCI-60 one-dose screen, 48 h (100 = growth as untreated, 0 = no growth, -100 = all killed)
HCT-15 colon = details: 10 µM unless noted
HT29 colon = details: 10 µM unless noted
SNB-75 CNS = details: 10 µM unless noted
SNB-19 CNS = details: 10 µM unless noted
PC-3 prostate = details: 10 µM unless noted
SK-MEL-5 melanoma = details: 10 µM unless noted
UACC-62 melanoma = details: 10 µM unless noted
LOX IMVI melanoma = details: 10 µM
SK-MEL-28 melanoma = details: 10 µM unless noted
U251 CNS = details: 10 µM unless noted

Measured: growth

COC(=O)/C=C/c1cccc2c1C(=O)NC(C)(c1cc3ccccc3oc1=O)N2 (stereo unspecified)
inactive: HCT-15 colon 36.3% | HT29 colon 69.8% | SNB-75 CNS 41.6% | SNB-19 CNS 81.5% | PC-3 prostate 58.9% | SK-MEL-5 melanoma 78.5% | UACC-62 melanoma 42.8% | LOX IMVI melanoma 38.9% | SK-MEL-28 melanoma 75.4%

Cn1cc(-c2nnc(N)nc2-c2c[nH]c3ccccc23)c2cccnc21
inactive: HCT-15 colon 28.9% | HT29 colon 17.2% | SNB-75 CNS 28.5% | SNB-19 CNS 51.6% | SK-MEL-5 melanoma 24.4% | UACC-62 melanoma 33.9% | SK-MEL-28 melanoma 55%

COc1ccc(-c2c(Nn3cnnn3)no[n+]2[O-])cc1
inactive: HCT-15 colon 31.3% | HT29 colon 39.4% | SNB-75 CNS 29.6% | SNB-19 CNS 71% | PC-3 prostate 59.4% | SK-MEL-5 melanoma 75.7% | UACC-62 melanoma 47.5% | SK-MEL-28 melanoma 85.5%

COc1ccc(C(=O)/C=C/c2ccccc2Cl)cc1S(N)(=O)=O
inactive: HCT-15 colon 92.9% | HT29 colon 109% | SNB-75 CNS 107% | SNB-19 CNS 97.4% | PC-3 prostate 106% | UACC-62 melanoma 92.9% | LOX IMVI melanoma 105% | SK-MEL-28 melanoma 103%

O=C(c1ccc(Cl)cc1)c1ccc(OCCCN2CCN(c3ccncc3)CC2)cc1
active: HCT-15 colon -18.6% | SK-MEL-5 melanoma -47.7% | UACC-62 melanoma -63.5%
inactive: HT29 colon 11.2% | SNB-75 CNS 69.4% | U251 CNS 28.6% | PC-3 prostate 26.9% | LOX IMVI melanoma 10.1% | SK-MEL-28 melanoma 14.8%

C#C[C@]1(O)CC[C@H]2[C@@H]3CC=C4c5sc(-c6ccc([N+](=O)[O-])cc6)nc5CC[C@]4(C)[C@H]3CC[C@@]21C
inactive: SNB-75 CNS 93.7% | SNB-19 CNS 34.5% | SK-MEL-5 melanoma 23% | UACC-62 melanoma 10.6%
active: HCT-15 colon -41.4% | HT29 colon -80.4% | PC-3 prostate 1.72% | LOX IMVI melanoma -59.9% | SK-MEL-28 melanoma -44.8%

CCOC(=O)C(N=Nc1ccc(S(=O)(=O)N=C(N)N)cc1)C(C)=O (stereo unspecified)
inactive: HCT-15 colon 108% | HT29 colon 107% | SNB-75 CNS 74.3% | U251 CNS 98.6% | PC-3 prostate 98.5% | SK-MEL-5 melanoma 102% | UACC-62 melanoma 99.2% | LOX IMVI melanoma 109% | SK-MEL-28 melanoma 109%

N#Cc1c(-c2ccc(Cl)cc2)nc2n[nH]c(-c3ccc(Cl)cc3)c2c1-c1cccs1
inactive: HCT-15 colon 41.9% | HT29 colon 47% | SNB-75 CNS 77.5% | SNB-19 CNS 75.1% | PC-3 prostate 34.3% | SK-MEL-5 melanoma 40.8% | UACC-62 melanoma 60.9% | SK-MEL-28 melanoma 76.1%

CSc1ccc(C(=O)Nc2ccc3nn(/C(C#N)=C/c4ccccn4)nc3c2)cc1
active: HCT-15 colon -70.1% | HT29 colon -88.6% | SNB-19 CNS -70.9% | PC-3 prostate -28% | SK-MEL-5 melanoma -54.9% | UACC-62 melanoma -91.2% | SK-MEL-28 melanoma -83.5%
inactive: SNB-75 CNS 33.1%

COc1cc2c(c(OC)c1OC)C(=O)CC(c1cccc(NC(=O)c3cc(NC(=O)[C@H](C)N)ccc3Cl)c1)O2 (stereo partly specified)
inactive: HCT-15 colon 24.5% | HT29 colon 59.5% | SNB-75 CNS 76.1% | SNB-19 CNS 67.1% | PC-3 prostate 22% | SK-MEL-5 melanoma 24.9% | UACC-62 melanoma 34% | LOX IMVI melanoma 15.7% | SK-MEL-28 melanoma 63%

COc1ccc(C(=O)/C=C/c2cccc(Br)c2)cc1S(N)(=O)=O
active: HCT-15 colon -69.7% | HT29 colon -56.4% | SNB-75 CNS -17% | SNB-19 CNS -42.8% | U251 CNS -98.4% | UACC-62 melanoma -55.8% | LOX IMVI melanoma -91.7% | SK-MEL-28 melanoma -55.6%

CC(C)Sc1nc(NCCc2c[nH]c3ccccc23)c(C#N)c(-c2ccccc2)n1
inactive: SNB-75 CNS 60.6% | U251 CNS 15.5% | PC-3 prostate 12.6% | UACC-62 melanoma 79.4% | SK-MEL-28 melanoma 81.5%
active: HCT-15 colon -19.9% | HT29 colon -30.6% | SK-MEL-5 melanoma -6.58% | LOX IMVI melanoma -68.7%

COc1ccc(C2=NN(c3ccccc3)C(c3ccc(OC)c(OCc4ccccc4)c3)C2)cc1OC (stereo unspecified)
inactive: HCT-15 colon 83.8% | HT29 colon 70.5% | SNB-75 CNS 90.6% | SNB-19 CNS 88.1% | PC-3 prostate 98% | SK-MEL-5 melanoma 94.1% | UACC-62 melanoma 81.8% | SK-MEL-28 melanoma 115%

Cc1ccc2c(N)c(C(=O)Nc3ccc(OC(F)(F)F)cc3)sc2n1
inactive: HCT-15 colon 61% | HT29 colon 75.2% | SNB-75 CNS 91.8% | SNB-19 CNS 79.5% | PC-3 prostate 58.4% | SK-MEL-5 melanoma 26% | UACC-62 melanoma 61.2% | SK-MEL-28 melanoma 85.5%

S=C(Nc1ccccc1)Nc1ccc(OCc2nc3ccccc3[nH]2)cc1
inactive: HCT-15 colon 29.5% | HT29 colon 25.4% | SNB-75 CNS 27.4% | SNB-19 CNS 39.8% | SK-MEL-5 melanoma 49.1% | UACC-62 melanoma 33.6% | SK-MEL-28 melanoma 61.6%

CC(=O)c1c(N)c(C#N)cn1-c1ccc(Cl)cc1Cl
inactive: HCT-15 colon 99.5% | HT29 colon 106% | SNB-75 CNS 90.5% | SNB-19 CNS 102% | PC-3 prostate 90.8% | SK-MEL-5 melanoma 98.8% | UACC-62 melanoma 80.8% | LOX IMVI melanoma 99.2% | SK-MEL-28 melanoma 106%

O=C(c1ccccc1)c1ccc2nc(-c3cccc(Cl)c3)[nH]c2c1
inactive: HCT-15 colon 108% | HT29 colon 110% | SNB-75 CNS 99.2% | SNB-19 CNS 103% | PC-3 prostate 99.6% | SK-MEL-5 melanoma 99.5% | UACC-62 melanoma 98% | LOX IMVI melanoma 95.4% | SK-MEL-28 melanoma 104%

C=C1CC[C@@H]2[C@]3(C)COC(c4cn[nH]c4-c4ccc(OC)cc4)O[C@@H]3CC[C@@]2(C)[C@@H]1C/C=C1/C(=O)OCC1O (stereo partly specified)
active: HCT-15 colon -35.3% | HT29 colon -26.3% | SNB-75 CNS -16.5% | SK-MEL-5 melanoma -94.3% | UACC-62 melanoma -75.2% | SK-MEL-28 melanoma -52.2%
inactive: SNB-19 CNS 18.5% | PC-3 prostate 39.3%

CCC(C)(C)c1ccc(OCCCCN2CCN(c3ccncc3)CC2)cc1
active: HCT-15 colon -1.1% | HT29 colon 6.61% | U251 CNS -11.8% | SK-MEL-5 melanoma -99.4% | UACC-62 melanoma -74.5% | LOX IMVI melanoma -76.8% | SK-MEL-28 melanoma -6.03%
inactive: SNB-75 CNS 69.5% | PC-3 prostate 19.3%

N#Cc1c(-c2ccccc2Cl)cc(-c2c[nH]c3ccccc23)[nH]c1=O
inactive: HCT-15 colon 48.7% | HT29 colon 107% | SNB-75 CNS 25.7% | SNB-19 CNS 69.5% | PC-3 prostate 72.8% | SK-MEL-5 melanoma 63.8% | UACC-62 melanoma 50.3% | SK-MEL-28 melanoma 65.3%

COC(=O)/C=C/c1cccc2c1C(=O)NC(C)(c1cc3cc4ccccc4cc3oc1=O)N2 (stereo unspecified)
inactive: HCT-15 colon 54.6% | HT29 colon 32.9% | SNB-75 CNS 61.8% | U251 CNS 43.8% | PC-3 prostate 38.9% | SK-MEL-5 melanoma 79.5% | UACC-62 melanoma 49.2% | SK-MEL-28 melanoma 58%
active: LOX IMVI melanoma 6.32%

Cc1cccc(Nc2nc3ccccc3nc2/C=C/c2ccc(F)cc2)c1
inactive: HCT-15 colon 95.6% | HT29 colon 86.4% | SNB-75 CNS 91.9% | U251 CNS 94% | PC-3 prostate 89.1% | SK-MEL-5 melanoma 88% | UACC-62 melanoma 74.7% | LOX IMVI melanoma 101% | SK-MEL-28 melanoma 101%

C/C(=N\N=C\c1cc([N+](=O)[O-])ccc1Cl)c1ccc2c(c1)Nc1ccccc1S2
inactive: HCT-15 colon 72.4% | HT29 colon 72.2% | SNB-19 CNS 51.6% | PC-3 prostate 82.4% | SK-MEL-5 melanoma 78.6% | UACC-62 melanoma 69.6% | SK-MEL-28 melanoma 90.7%
active: SNB-75 CNS 5.46%

CC1=C(C(=O)c2ccccc2)C(c2cccc3ccccc23)n2c(nc3ccccc32)N1 (stereo unspecified)
inactive: HCT-15 colon 70.3% | HT29 colon 50.5% | SNB-75 CNS 60.3% | SNB-19 CNS 66.1% | PC-3 prostate 53.2% | SK-MEL-5 melanoma 62.1% | UACC-62 melanoma 37.5% | SK-MEL-28 melanoma 84.1%

N#Cc1c(-c2cccc(Cl)c2Cl)cc(-c2c[nH]c3ccccc23)[nH]c1=O
inactive: HCT-15 colon 49.7% | HT29 colon 110% | SNB-75 CNS 79.6% | SNB-19 CNS 77.2% | PC-3 prostate 26.5% | SK-MEL-5 melanoma 51.6% | UACC-62 melanoma 47.7% | SK-MEL-28 melanoma 83.5%

CN(C)c1ccnc(CNCCSC2(c3ccccc3)c3ccccc3C=Cc3ccccc32)c1
active: HCT-15 colon -36.9% | HT29 colon -46.4% | SNB-75 CNS -10.9% | U251 CNS -77.1% | PC-3 prostate -23.3% | SK-MEL-5 melanoma -99.4% | UACC-62 melanoma -32.2% | LOX IMVI melanoma -96.2% | SK-MEL-28 melanoma -64.6%

Cc1cccc(NC(=O)[C@]23CCC(C)(C)CC2C2=CCC4[C@@]5(C)C[C@@H](O)[C@H](O)[C@@](C)(CO)C5CC[C@@]4(C)[C@]2(C)CC3)c1 (stereo partly specified)
inactive: SNB-75 CNS 43.7% | U251 CNS 27.8% | PC-3 prostate 13.3% | UACC-62 melanoma 20.3% | SK-MEL-28 melanoma 32.5%
active: HCT-15 colon -5.5% | HT29 colon -56.1% | SK-MEL-5 melanoma -90.7% | LOX IMVI melanoma -75.2%

C=C1CC[C@@H]2[C@]3(C)COC(c4cn(-c5ccccc5)nc4-c4cccc([N+](=O)[O-])c4)O[C@@H]3CC[C@@]2(C)[C@@H]1C/C=C1/C(=O)OC[C@H]1O (stereo partly specified)
inactive: SNB-75 CNS 109% | SNB-19 CNS 23.5% | PC-3 prostate 16.5%
active: HCT-15 colon -74.2% | HT29 colon -59.7% | SK-MEL-5 melanoma -99.6% | UACC-62 melanoma -71.7% | SK-MEL-28 melanoma -47.9%

CSc1ccc(NC(=O)c2ccc3nn(/C(C#N)=C/c4ccccn4)nc3c2)cc1
active: HCT-15 colon -72.1% | HT29 colon -86.1% | SNB-19 CNS -75.7% | PC-3 prostate -73.7% | SK-MEL-5 melanoma -92.8% | UACC-62 melanoma -96.3% | SK-MEL-28 melanoma -98.4%
inactive: SNB-75 CNS 35.1%

COc1ccc(C(=O)/C=C/c2ccc3ccccc3c2)cc1S(N)(=O)=O
active: HCT-15 colon -87.1% | HT29 colon -26.5% | SNB-75 CNS -15.5% | SNB-19 CNS -49.6% | U251 CNS -96.3% | UACC-62 melanoma -55.6% | LOX IMVI melanoma -89.1% | SK-MEL-28 melanoma -41.5%
